# Assay outcomes: PubChem BioAssay, several laboratories
# Rows were chosen to be rich in hits. Some 2.4% of all compounds tested hit in one or more screens of this group.
# SENP8 block-1: SENP8 protease inhibitors, primary screen, biochemical, luminescence; AID 2540, 2010; Sentrin-specific protease 8 (Homo sapiens), Q96LD8; inhibition, % at 10 µM; 1.2% of 330,000 active; purified SENP8, Z-RLRGG-aminoluciferin cleavage; in the data active = inhibition above about 50%
# SENP7 inh: SENP7 protease inhibitors, primary screen, biochemical, luminescence, uHTS. recombinant SENP7, Z-RLRGG-aminoluciferin luminescence, 40 min. 1.5% of 330,000 active. inhibition, % at 5 µM. Sentrin-specific protease 7 (Homo sapiens), Q9BQF6;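 active = inhibition above about 50% at the single test dose, limit read from the data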;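 also: plate controls were DMSO with enzyme for no effect and no enzyme buffer wells for full effect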
# Platelet DG rel: inhibitors of platelet dense granule secretion, primary screen, cell-based, MLPCN, human platelets | human platelet-rich plasma, SFLLRN dense granule ATP release, luminescence | inhibition, %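 (compounds screened at 7.5 µM in platelet-rich plasma)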 | 0.22% of 300,000 active | AID 1663, 2009;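 active = mean replicate score, as percent of positive control, at or above 50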
# SENP8 block-2: human SENP8 protease inhibitors, primary screen, biochemical, fluorescence, Nedd8 protein substrate, uHTS | inhibition, % at 20 µM | recombinant SENP8 | 0.64% of 360,000 active | Sentrin-specific protease 8 (Homo sapiens), Q96LD8 | AID 602440, 2012; in the data active = inhibition mostly above about 40%, no sharp cut-off; inactive = mostly below about 27%
# SENP6 block: SENP6 protease inhibitors, primary screen, biochemical, luminescence, uHTS; Recombinant SENP6 catalytic domain, aminoluciferin luminescence; inhibition, % at 10 µM; 1.8% of 330,000 active; AID 2599, 2010;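 active = inhibition above about 50% at the single tested dose, limit read from the data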;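 also: plate controls were DMSO wells with enzyme for no effect and DMSO wells lacking enzyme for full effect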
# Target sequence (Q9GZR1 628-1112 limits assumed): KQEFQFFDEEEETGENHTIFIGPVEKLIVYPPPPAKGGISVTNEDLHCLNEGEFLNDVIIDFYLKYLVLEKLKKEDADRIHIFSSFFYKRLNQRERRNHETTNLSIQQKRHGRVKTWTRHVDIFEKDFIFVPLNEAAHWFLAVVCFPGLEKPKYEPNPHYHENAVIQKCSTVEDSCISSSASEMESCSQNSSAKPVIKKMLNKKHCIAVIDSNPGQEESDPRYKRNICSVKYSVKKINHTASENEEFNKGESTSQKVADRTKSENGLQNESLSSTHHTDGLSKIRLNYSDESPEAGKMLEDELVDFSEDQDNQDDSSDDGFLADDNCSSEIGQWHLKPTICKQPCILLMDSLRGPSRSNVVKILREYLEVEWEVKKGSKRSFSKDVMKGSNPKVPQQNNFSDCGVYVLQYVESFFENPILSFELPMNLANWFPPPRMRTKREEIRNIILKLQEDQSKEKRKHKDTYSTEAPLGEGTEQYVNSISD
# SENP8 confirm: SENP8 protease inhibitors, retest, confirmation, biochemical, luminescence, single concentration; Recombinant SENP8, Z-RLRGG-aminoluciferin luminescence, 60 min; 40% of 6,200 active; inhibition, % at 12.5 µM; shares compounds with SENP7 inh;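 active = mean inhibition across replicates above about 50%, limit read from the data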
# SENP6 confirm: SENP6 protease inhibitors, confirmation, biochemical, luminescence, single concentration | shares compounds with SENP7 inh | recombinant SENP6, Z-RLRGG-aminoluciferin luminescence | inhibition, % at 12.5 µM | 58% of 6,200 active | AID 488915, 2010
# SENP7 confirm: SENP7 protease inhibitors, retest, confirmation, biochemical, luminescence, single concentration; AID 488917, 2010; 69% of 6,200 active; inhibition, % at 12.5 µM; shares compounds with SENP7 inh; recombinant SENP7, Z-RLRGG-aminoluciferin luminescence, 40 min
# Casp3 select: caspase-3 protease inhibitors, confirmation, selectivity assay for SENP inhibitor project, biochemical, single concentration; inhibition, % at 12.5 µM; purified caspase-3, Z-DEVD-aminoluciferin luminescence, 60 min; shares compounds with SENP7 inh; 60% of 6,200 active;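 active = mean inhibition above about 50%, limit read from the data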;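 also: plate controls were enzyme with DMSO for no effect and wells without caspase-3 for full effect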
# Target sequence (P42574 28-227 limits assumed): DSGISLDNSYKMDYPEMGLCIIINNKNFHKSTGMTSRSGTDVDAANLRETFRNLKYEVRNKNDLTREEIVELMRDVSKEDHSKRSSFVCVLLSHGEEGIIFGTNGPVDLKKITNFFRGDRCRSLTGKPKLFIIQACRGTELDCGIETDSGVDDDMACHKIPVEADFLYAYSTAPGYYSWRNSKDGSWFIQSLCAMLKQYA
# Luc interf: counter-screen for SENP inhibitors: luminescence interference; shares compounds with SENP7 inh; Pre-incubated SENP8/Z-RLRGG-aminoluciferin, luciferase luminescence interference; inhibition, % at 12.5 µM; 39% of 6,200 active;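 active = mean inhibition above about 50% when retested at one dose, limit read from the data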;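 also: plate controls were DMSO wells with completed reaction for no effect and substrate without enzyme for full effect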
# * marks the source's active call; other numbers are inactive results; ? = inconclusive; · = not tested or not shown.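 The calls were made as follows, unless noted: active = mean inhibition above about 50% in the one-dose retest (limit read from the data); inactive = the rest.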
SMILES,SENP8 block-1,SENP7 inh,Platelet DG rel,SENP8 block-2,SENP6 block,SENP8 confirm,SENP6 confirm,SENP7 confirm,Casp3 select,Luc interf
C/C(=N\Nc1ccc([N+](=O)[O-])cc1)c1ccco1,57.9*,69.8*,4.5,-20.4,74.3*,26.7,50.6*,83.5*,45.8,15.6
COc1ccc(/C=C/c2nc3ccccc3n2C)cc1,96.0*,100.5*,112.8*,-432.7,101.4*,99.5*,100.7*,103.3*,99.0*,96.7*
Cc1nc2nc(-c3ccccc3)cn2nc1C,40.8,10.8,18.9,-331.4,37.5,·,·,·,·,·
COc1cc(CN(CC2CCCO2)C(=O)c2cccs2)cc(OC)c1OC (stereo not given),-2.7,77.6*,-0.6,14.3,12.2,-5.0,-6.3,-7.9,2.0,6.0
CCOc1ccc(-c2nc(CCl)cs2)cc1,28.1,8.2,?,-23.5,51.6*,53.6*,69.7*,90.6*,66.9*,45.7
O=C(Cn1ncc2c([nH]c3ccccc32)c1=O)NCC1CCN(Cc2ccccc2F)CC1,-4.5,12.3,-2.2,-16.9,-2.1,·,·,·,·,·
Cc1nnsc1S(=O)c1ccc(Cl)c(Cl)c1 (stereo not given),2.2,0.1,-4.7,15.4,-1.6,·,·,·,·,·
O=C(O)c1cccc(N/N=C/c2ccc(OC(F)(F)F)cc2)c1,97.5*,34.1,10.8,11.7,98.8*,-6.1,100.1*,102.7*,94.1*,98.8*
COc1ccc(C(=O)Nc2ccc(-c3n[nH]c(=S)o3)cc2)cc1OC,4.2,19.2,-4.7,-334.3,-5.5,·,·,·,·,·
CCCc1cc(C(=O)Nc2cccc(Cl)c2)no1,90.2*,92.7*,27.5,5.3,97.5*,94.5*,95.7*,101.6*,91.7*,89.7*
CCSc1nc(C)nc2sc(C)c(C)c12,-0.8,0.4,-1.9,27.8,-8.6,·,·,·,·,·
Cc1ccc(/C=N/Nc2cccc3cccnc23)c(O)c1,69.9*,91.6*,9.9,-54.2,78.3*,85.5*,92.7*,77.8*,77.0*,57.7*
O=C(O)CCN1C(=O)/C(=C\c2cccc(OCc3ccccc3)c2)SC1=S,96.4*,36.6,3.5,12.5,95.6*,4.1,6.4,0.5,-2.0,3.5
Cc1cc(C)cc(COc2ccc3c(C)c(CC(=O)O)c(=O)oc3c2C)c1,-3.1,-4.1,-2.8,-298.8,-8.6,·,·,·,·,·
COc1ccc(-c2cc(C(=O)N3CCOCC3)no2)cc1,41.7,54.6*,0.7,9.0,50.9*,54.4*,51.8*,83.2*,79.3*,53.3*
CCOc1ccc(C(=O)O/N=C(\N)c2ccccn2)cc1OCC,-13.5,21.4,17.7,2.7,-19.3,·,·,·,·,·
O=[N+]([O-])c1ccc(Oc2ccc(S(=O)(=O)N3CCOCC3)cn2)cc1,-2.9,-5.4,-1.6,26.2,-10.6,·,·,·,·,·
CCN(CC)S(=O)(=O)c1ccc(C(=O)OCC(=O)NCCN2C(=O)CSC2=O)cc1,1.1,12.6,1.6,11.2,-6.5,·,·,·,·,·
Cc1ccc(/C=C/c2nnc(-c3cccc(C)c3)o2)cc1,68.2*,13.3,-9.8,-272.7,80.0*,3.2,-0.2,-1.5,-2.0,-2.7
COc1ccc(CNc2nc3ccccc3n2C)c(O)c1,41.3,68.4*,17.1,1.7,64.5*,66.6*,64.9*,90.3*,73.1*,71.4*
Nc1ccc(-c2ncc(-c3ccccc3)o2)cc1,61.2*,68.9*,17.5,-346.2,72.9*,73.5*,67.6*,88.7*,44.9,73.6*
CCN(C(=O)C(C)Sc1ccc(S(=O)(=O)N2CCOCC2)cn1)c1ccccc1 (stereo not given),-8.9,-9.5,·,-10.5,14.9,·,·,·,·,·
CCOC(=O)Nc1ccc2nc(N3CCCCCC3)sc2c1,25.0,32.5,2.0,13.1,58.0*,30.6,29.5,68.9*,22.7,22.2
CC1CCN(S(=O)(=O)CCNC(=O)c2ccc3c(c2)OCO3)CC1,-12.3,-1.5,-14.2,9.2,-8.0,·,·,·,·,·
O=C(NN=C1CCCC1)c1n[nH]c2c1CCCC2,39.4,44.6,4.9,16.2,68.1*,57.9*,67.6*,87.4*,90.0*,50.8*
SMILES,SENP8 block-1,SENP7 inh,Platelet DG rel,SENP8 block-2,SENP6 block,SENP8 confirm,SENP6 confirm,SENP7 confirm,Casp3 select,Luc interf
COc1ccc(N(CC(=O)NCCSc2ccccn2)S(=O)(=O)c2ccccc2)c(OC)c1,-2.0,1.6,-20.8,9.7,-9.8,·,·,·,·,·
CN(C)S(=O)(=O)Oc1cccc(C(=O)Nc2cccc(Cl)c2)c1,76.1*,88.5*,-1.0,9.7,50.6*,85.1*,85.2*,96.7*,69.0*,74.8*
CCN1C[C@@H]2[C@@H]3C(=O)N(C)C(=O)[C@@H]3[C@](C)(C1=O)N2C(=O)c1ccc(C(F)(F)F)cc1,·,·,·,10.8,·,·,·,·,·,·
Cc1ccccc1-c1noc(-c2cccs2)n1,77.6*,84.5*,-0.9,26.6,85.5*,38.4,83.5*,94.2*,60.6*,32.8
N/C(=N\OC(=O)/C=C/c1ccc(Br)cc1)c1ccccn1,-0.3,52.9*,-10.9,10.2,57.2*,13.1,10.6,33.1,45.4,21.8
CC(=O)Nc1ccc(NC(=O)C(C)OC(=O)CCCN=C2NS(=O)(=O)c3ccccc32)cc1 (stereo not given),-4.9,-15.0,-8.2,1.9,-5.8,·,·,·,·,·
Cc1ccc(NC(=O)N2CCCc3ccccc32)cc1,-8.0,-2.3,-5.4,14.1,-17.2,·,·,·,·,·
O=C(c1cc(-c2cccs2)on1)N1CCc2ccccc2C1,-8.5,52.1*,5.0,14.5,2.7,-2.8,-2.9,8.9,-0.2,-4.2
COc1cccc(CN2CCNC(=O)C2CC(=O)N(C)C2CCCCC2)c1 (stereo not given),0.5,-1.3,5.7,-71.5,3.0,·,·,·,·,·
Cc1c(C(=O)NC2CCS(=O)(=O)C2)oc2ccccc12 (stereo not given),-4.7,9.0,-4.8,10.4,-10.8,·,·,·,·,·
Nc1nc2cc(Cl)ccc2cc1C(=O)NCCCc1ccccc1,·,·,·,-355.7,·,·,·,·,·,·
O=C(Nc1ccc(Cl)cc1)c1ccc2ncsc2c1,-1.9,1.8,·,-29.9,-4.7,·,·,·,·,·
